# PINK1 expr mod – changes PINK1 expression. PINK1 immunofluorescence, high-content cytometry, 24 h. Potency, µM (titrated, usually from 76.6 µM), for the others: at the top dose activation (PINK1 increase), most hits filed as activators. 0.2% of 410,000 active. AID 624263; active = well fitted activation curve with a large enough effect; inconclusive = small, poorly fitted or top-dose-only effect; cell line not stated here; also: % of control where 0% means no effect; nearly all actives have a fitted effect of over 65% in size
#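 Readout is PINK1 immunofluorescence, quantified alongside mitochondrial, cell and nuclear markers by laser-scanning microplate cytometry. Cells from a stable line were exposed to compound titrations (5 concentrations) for 24 hours, with CCCP controls.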
# Epigenetic derep – regulators of epigenetic silencing causing reporter derepression in mouse cells | murine LDR cells, GFP reporter derepression, 30 h | Potency, µM (top dose mostly 53.9 µM), for the others: top-dose GFP activation, hits mostly activators | 0.2% of 280,000 active | AID 1865; also: % of control where 0% means no effect; nearly all actives have a fitted effect of over 60% in size
#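 Murine LDR cells carrying a silenced, genomically integrated CMV-driven GFP reporter were exposed to compound for 30 hours at 37 C. After PBS washes, GFP-positive cells (20–120 um objects) were counted by laser-scanning microplate cytometry.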
# RORgamma inh – inhibitors of mouse ROR gamma transcriptional activity; P51450; Drosophila S2 Gal4-RORgamma UAS-luciferase reporter, 20 h; Potency, µM (highest dose often 53.6 µM), for inactives: at the highest dose activity change, negative = inhibition, usual class: inhibitors; 5.4% of 310,000 active; AID 2551; also: % is scaled to controls: 0 for no effect and ±100 for the full control effect; nearly all actives have a fitted effect of over 60% in size
# Target sequence (P51450 whole entry, looked up, the tested form may be a part): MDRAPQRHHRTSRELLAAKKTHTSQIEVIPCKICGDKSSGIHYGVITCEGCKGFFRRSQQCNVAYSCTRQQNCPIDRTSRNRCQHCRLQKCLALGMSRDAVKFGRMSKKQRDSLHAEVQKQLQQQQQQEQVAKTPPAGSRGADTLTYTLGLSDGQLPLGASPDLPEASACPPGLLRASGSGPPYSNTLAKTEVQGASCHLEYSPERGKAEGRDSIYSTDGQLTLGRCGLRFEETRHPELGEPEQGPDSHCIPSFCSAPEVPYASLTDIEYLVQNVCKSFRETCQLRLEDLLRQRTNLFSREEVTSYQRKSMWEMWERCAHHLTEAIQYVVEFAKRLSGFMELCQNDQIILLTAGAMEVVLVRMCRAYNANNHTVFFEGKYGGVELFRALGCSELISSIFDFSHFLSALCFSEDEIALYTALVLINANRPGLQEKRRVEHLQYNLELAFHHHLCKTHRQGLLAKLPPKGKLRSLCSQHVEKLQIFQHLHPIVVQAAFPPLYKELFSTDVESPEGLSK
#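 Read-out: Photinus luciferase luminescence; inhibitors lower reporter signal. Insect Schneider cells with Gal4-ROR gamma fusion under metallothionein promoter, UAS reporter; 700 uM final copper sulfate induction, 20 hr, ambient temperature.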
# ClpP mod – qHTS Assay for Activators of ClpP. 1.9% of 340,000 active. Potency, µM (highest dose often 57.5 µM), for the others: at the top dose activity change, negative = active. purified B. subtilis ClpP, FRET peptide cleavage, 20 min; active = well fitted falling curve with a large enough effect; inconclusive = small, poorly fitted or top-dose-only effect; inactive = no such curve, though single readings can be large or run the other way; also: the source files actives as falling curves though it sought activators and does not explain the sign; nearly all actives have a fitted effect of over 65% in size
# Target sequence (P80244 whole entry, looked up): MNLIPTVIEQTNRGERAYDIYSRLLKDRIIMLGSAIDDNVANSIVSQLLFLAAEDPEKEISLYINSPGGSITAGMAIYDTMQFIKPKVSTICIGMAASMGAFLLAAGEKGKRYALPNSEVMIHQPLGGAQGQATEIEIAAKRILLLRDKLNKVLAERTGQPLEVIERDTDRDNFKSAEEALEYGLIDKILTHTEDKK
#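 ClpP 10 microg/mL final, pH 8 Tris/KCl buffer with BSA, glycerol, Tween-20; compound pinned in; FRET-FV substrate; RT 20 min; Ex320/Em430; ΔFRET vs ADEP 5.8 microM, DMSO, no enzyme.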
# VP16 counter – Gal4-VP16 reporter inhibition counter-screen; Drosophila S2 Gal4-VP16 UAS-luciferase, luminescence, 20 h; Potency, µM (titrated, usually from 53.6 µM), without a hit: at the highest dose activity, negative = inhibition, hits mostly inhibitors; 3.5% of 310,000 active; AID 2546;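 also: Gal4-VP16 expression switched on by copper sulfate through the metallothionein promoter; % is scaled to controls: 0 for no effect and ±100 for the full control effect; nearly all actives have a fitted effect of over 50% in size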
# Sfp inh – inhibitors of Bacillus subtilis Sfp phosphopantetheinyl transferase; Q9F4F7; Biochemical Sfp PPTase activity, qHTS; Potency, µM, without a hit: largest response in the series, negative = inhibition, usual class: inhibitors; 3.5% of 310,000 active; AID 1490;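 also: the enzyme is Sfp with the accession as filed and its product quenches rhodamine fluorescence; 0% = enzyme reaction without inhibitor and -100% = no enzyme wells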
#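 Buffer: 50 mM Hepes-Na pH 7.6, 10 mM MgCl2, 0.01% Nonidet P-40, 0.01% BSA. Enzyme 15 nM, pre-exposed to compound 15 min; substrates then added and fluorescence change tracked over 30 min.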
# An asterisk follows results filed as active; ? = inconclusive; nt = no result given; ! = a repeat was not active; [ ] = another dose, or the depositor's remark. Only some compounds are listed: those with a hit (about 8.1% of all), similar ones and a draw of the others. Unless noted, calls follow the shape of the dose curve; as a rule, active = well fitted curve in the direction sought with a large enough effect; inconclusive = small, poorly fitted or top-dose-only effect, or another doubt; inactive = no such curve, though single readings can be large; an effect the other way counts as inactive or inconclusive. Potency is read from the fitted curve at half-maximal effect.
SMILES,PINK1 expr mod,Epigenetic derep,RORgamma inh,ClpP mod,VP16 counter,Sfp inh
Cc1cc(Cc2c(O)[nH]c(=S)[nH]c2=O)ccc1OC(C)C,1%,nt,30%,-1%,-1%,56µM*
CC(C)CCn1c(N)c(C(=O)OCC2CCCO2)c2nc3ccccc3nc21 (stereo unspecified),-2%,0%,0%,15%,19%,5%
COc1ccccc1/C=C1\C(=O)NC(=S)N(c2ccccc2)C1=O,1%,nt,-21%,-4%,3%,45µM*
O=C1NC(=O)N(c2ccc3c(c2)OCO3)C(=O)/C1=C\c1ccc(-c2ccccc2C(=O)O)o1,2%,2%,1%,nt,-5%,50µM*
COc1ccc(/C=C2\C(=O)NC(=O)N(Cc3ccccc3)C2=O)c(OC)c1OC,4%,6%,-2%,1%,-15%,35µM*
Cn1cc(C(=O)NC2CC2)c2ccccc21,1%,nt,-4%,nt,-8%,3%
Cc1onc(-c2ccccc2)c1C(=O)Nc1ccc(S(=O)(=O)N2CCCC2)cc1,1%,0%,8.9µM*,0%,-25%,0%
S=c1[nH]nc(-c2ccco2)n1-c1cccc2ccccc12,0%,0%,7.9µM*,-1%,13µM*,-15%
CC1=C(O)C(=O)C=C2C1=CC=C1[C@]2(C)CC[C@@]2(C)C3C[C@](C)(C(=O)O)CC[C@@]3(C)CC[C@@]12C (stereo partly specified),nt,-1%,3.2µM*,nt,?,-99%
COC(=O)[C@]12C(=O)C(C)=C(O)[C@@]1(C)C(C)=CC1[C@@]34CC[C@@H](OC(C)=O)C(C)(C)C3C(C[C@]12C)OC4=O (stereo partly specified),2%,0%,?,2%,-5%,11%
CN1C(=O)C(=Cc2c(OCc3cnc(Cl)s3)ccc3ccccc23)C(=O)N(C)C1=O,5%,6%,-4%,0%,-5%,?
c1ccc2c(c1)CCNC2,nt,nt,-10%,nt,-7%,nt
CN1Cc2c(ccc3c2OCO3)C2C(O)Cc3cc4c(cc3C21)OCO4 (stereo unspecified),5%,3%,5%,nt,-14%,31%
COC(=O)C(N)CCCN=C(N)N[N+](=O)[O-] (stereo unspecified),nt,-1%,nt,nt,nt,nt
CCCN(CCC)[C@@H]1CCc2c(F)ccc(O)c2C1,nt,2%,nt,nt,nt,nt
O=c1[nH]c(=S)n(-c2ccccc2)c(O)c1/C=N/N1CCCCC1c1cccnc1 (stereo unspecified),1%,2%,-6%,nt,3%,50µM*
O=C(Nc1ccccc1C(=O)N/N=C/c1ccco1)c1ccccc1Cl,0%,-1%,3.5µM*,0%,?,19%
Cc1ccc(/C=C2/C(=O)NC(=O)N(CCc3ccc(F)cc3)C2=O)o1,7%,-1%,25%,1%,?,56µM*
Cc1cccc(Cn2cc(C=O)c3ccccc32)c1,2%,nt,?,1%,?,-8%
COC(=O)C12C/C=C\Cc3ccccc3[C@@H]1CNC2=O (stereo partly specified),nt,0%,-17%,nt,-3%,-22%
CC(C)c1cccc(O)c(=O)c1,5%,?,2µM*,-3%,2.8µM*!,56µM*!
COc1ccc(C(=O)NC(=S)NNC(=O)c2cccnc2)cc1,4%,nt,16µM*,nt,-13%,6%
O=C1NC(=O)C(=Cc2ccc(Oc3ccc([N+](=O)[O-])cc3)cc2)C(=O)N1,0%,-1%[10.1 µM],16%,1%,13%[10 µM],20µM*
O=C(Nc1ncc(Cc2ccccc2)s1)C1=NCCN1,3%,0%,2µM*,nt,?,16%
S=c1[nH]nc(-c2ccco2)n1/N=C/c1cccs1,-1%,2%,-27%,-1%,?,-25%
SMILES,PINK1 expr mod,Epigenetic derep,RORgamma inh,ClpP mod,VP16 counter,Sfp inh
O=C(Nc1ccccc1[N+](=O)[O-])c1ccc(S(=O)(=O)N2CCCC2)cc1,0%,nt,?,0%,6%,3%
COc1cc2nc(N3CCCN(C)CC3)nc(N(C)C3CCN(C)CC3)c2cc1OC,-1%,nt,nt,4%,nt,nt
O=Cc1cn(Cc2c(F)cccc2Cl)c2ccccc12,7%,1%,-41%,-2%,?,50µM*
COc1ccc(CN2C(=O)NC(=O)/C(=C\c3ccco3)C2=O)cc1,10%,-1%,-5%,nt,-7%,71µM*
C#CCO,nt,nt,-9%,nt,3%,nt
CCCCCC(O)C1C(=O)OC(C)C(O)\C=C/C=C\C=C/C=C\C=C(\C)C(O)C(O)C(O)CC(O)CC(O)CC(O)CC(O)CC1O (stereo unspecified),nt,nt,13%,nt,-7%,9%
CN1C(=O)C(=Cc2ccc(OCC(=O)Nc3ccccc3)cc2)C(=O)N(C)C1=O,1%,nt,16%,16µM*,17%,50µM*
O=C(O)c1ccccc1SCC(=O)N1c2ccccc2Sc2ccccc21,0%,0%,-12%,?,14µM*,89µM*
c1csc(CN2CC[C@@]3(CCCNC3)C2)n1,0%,nt,-18%,nt,-10%,-13%
CCOC(=O)CCN(SN(C)C(=O)Oc1cccc2c1OC(C)(C)C2)C(C)C,nt,nt,31%,nt,29%,-13%
O=C1NO[C@@H]2CN[C@@H](C(=O)O)[C@H]12,nt,2%,-15%,nt,6%,-2%
CCn1c(NN=O)nc2ccccc21,1%,?,0.5µM*,-1%,?,50µM*
CC(=O)c1cn(Cc2ccccc2F)c2ccccc12,1%,nt,28%,-2%,7.1µM*,8%
O=C(CN1CCCC2CCCCC21)c1ccc(I)cc1 (stereo unspecified),nt,nt,nt,2%,nt,nt
CCOC(=O)c1ccc(N=C(c2ccccc2)c2c(O)n(C)c(=O)n(C)c2=O)cc1,0%,0%,12%,nt,5%,?
CC(=O)N1CCN(c2ccc(OCC3CO[C@@](Cn4ccnc4)(c4ccc(Cl)cc4Cl)O3)cc2)CC1 (stereo partly specified),nt,0%,2%,nt,?,-49%
S=C1CN=C(c2ccccc2)c2cc(Cl)ccc2N1,1%,-2%,2µM*,0%,6.3µM*,-5%
